Among all 330,000 compounds or so, about 10,000 (3%) were called active. This is one part of a sample in which actives are shown more often than they occur.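 How the source made its calls: active means inhibition of at least 50% at 8 µM in the primary screen; inactive means the rest.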
Target: Protein Mdm4 (Homo sapiens) + E3 ubiquitin-protein ligase Mdm2 (Homo sapiens) (UniProt O15151+Q00987)
Test: inhibitors of human Mdm2-MdmX association, primary screen, cell-based, luminescence, split luciferase, SaOS-2, uHTS (AID 485346)
Conditions: SaOS-2 split-luciferase Mdm2/MdmX complementation, at 8 µM, hits give high values

Sequence of Protein Mdm4 (Homo sapiens) + E3 ubiquitin-protein ligase Mdm2 (Homo sapiens) (O15151 whole entry, looked up): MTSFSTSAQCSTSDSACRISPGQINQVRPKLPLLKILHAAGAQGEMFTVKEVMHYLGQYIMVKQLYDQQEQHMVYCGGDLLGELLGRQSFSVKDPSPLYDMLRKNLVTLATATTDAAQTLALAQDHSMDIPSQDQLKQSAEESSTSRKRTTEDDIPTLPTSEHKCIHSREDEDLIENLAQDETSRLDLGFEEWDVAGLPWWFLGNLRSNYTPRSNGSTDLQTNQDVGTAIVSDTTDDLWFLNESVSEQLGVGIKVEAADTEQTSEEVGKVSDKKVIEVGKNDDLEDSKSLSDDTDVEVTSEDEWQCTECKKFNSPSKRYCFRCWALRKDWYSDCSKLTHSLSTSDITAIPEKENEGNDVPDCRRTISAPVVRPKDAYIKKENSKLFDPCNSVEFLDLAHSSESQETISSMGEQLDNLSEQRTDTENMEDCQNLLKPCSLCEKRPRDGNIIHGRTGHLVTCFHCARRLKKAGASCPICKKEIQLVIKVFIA
Sequence of Protein Mdm4 (Homo sapiens) + E3 ubiquitin-protein ligase Mdm2 (Homo sapiens) (Q00987 whole entry, looked up): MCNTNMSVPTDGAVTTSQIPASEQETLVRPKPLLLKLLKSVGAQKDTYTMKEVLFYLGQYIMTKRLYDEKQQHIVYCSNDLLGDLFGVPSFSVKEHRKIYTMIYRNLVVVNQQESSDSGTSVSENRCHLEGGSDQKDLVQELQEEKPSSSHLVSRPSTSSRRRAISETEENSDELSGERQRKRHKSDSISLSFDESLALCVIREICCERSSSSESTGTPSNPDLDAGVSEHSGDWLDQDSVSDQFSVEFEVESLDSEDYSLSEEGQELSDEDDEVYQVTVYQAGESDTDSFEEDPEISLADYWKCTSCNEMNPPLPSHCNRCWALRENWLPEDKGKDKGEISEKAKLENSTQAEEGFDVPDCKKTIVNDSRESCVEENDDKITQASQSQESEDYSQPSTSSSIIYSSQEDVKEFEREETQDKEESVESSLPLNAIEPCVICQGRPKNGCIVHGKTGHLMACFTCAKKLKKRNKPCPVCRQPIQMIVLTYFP

| Structure (SMILES) | inhibition |
| --- | --- |
| CCN(CCCNC(=O)c1ccc2c(c1)NC(=O)CN2C)c1cccc(C)c1 | 82.6% (active) |
| CN1CCc2ccccc2C1Cc1ccccc1NC(=O)c1sc2ccccc2c1Cl (centres undefined) | 12.4% (inactive) |
| C=CC[C@H](CC(=O)N(CCO)Cc1ccccc1)C(=O)N[C@@H](COC(=O)[C@@H](CC=C)Cc1ccc(F)cc1)Cc1ccccc1 | 67.8% (active) |
| CCOC(=O)[C@H]1[C@H]2COc3ccc(OC)cc3[C@@H]2N2C(=O)c3ccc(F)cc3NC(=O)[C@@]12C | 17.8% (inactive) |
| Cc1ccc(-c2cc(=O)[nH]c(NCc3ccccc3)n2)cc1 | -3.28% (inactive) |
| COc1ccc(CNC(=O)c2cc3c(=O)n4ccccc4nc3n(CC3CCCO3)c2=N)cc1 (centres undefined) | 22.4% (inactive) |
| Cc1cccc(CN2CCC(CNC(=O)Nc3ccc(F)c(Cl)c3)CC2)c1 | 51.6% (active) |
| Clc1ccc(Cn2ncc3c(NCc4cccnc4)ncnc32)cc1 | 20.9% (inactive) |
| O=C(CCNC(=O)c1ccccc1)NN=Cc1ccc(Br)o1 | 5.26% (inactive) |
| Cc1cccc(NC(=O)C(C)SCc2ccccc2)c1 (centres undefined) | 0.19% (inactive) |
| O=C(NC(=O)N1CCSCC1)c1c(Cl)cccc1Cl | -31.4% (inactive) |
| CCCC(=O)NC(C)C(c1cccs1)N1CCN(c2ccccc2)CC1 (centres undefined) | 18.2% (inactive) |
| Cc1c(C(=O)N/N=C/c2ccccc2)[nH]c2c([N+](=O)[O-])cccc12 | 60% (active) |
| Cc1ccccc1NC(=O)CN1C(=O)N/C(=C\c2cccn2-c2cccc(C(=O)O)c2)C1=O | 11.8% (inactive) |
| CCOc1ccc(/C=N/NC(N)=S)cc1 | 10.2% (inactive) |
| O=C(COc1ccc(Cl)cc1)Nc1ccc2oc(=O)ccc2c1 | -1.06% (inactive) |
| CCOc1cc(-c2cc(-c3ccc(OC)cc3)nc(N)c2C#N)ccc1O | 14.7% (inactive) |
| CC1CCN(CCCNC(=O)CN2C(=O)CSc3ccc(S(=O)(=O)N4CCCCC4)cc32)CC1 | 13% (inactive) |
| CCN(C(=O)COC(=O)CCOc1cccc(C)c1)c1c(N)n(Cc2ccccc2)c(=O)[nH]c1=O | -15.7% (inactive) |
| COC(=O)c1ccc(Oc2nc(NC(C)C)nc(SC)n2)cc1 | 22.5% (inactive) |
| CC(=O)Nc1ccccc1NC(=O)c1cc(C)cc(C)c1 | -1.21% (inactive) |
| Cc1cc(NC(=O)CCC(=O)N(CC(=O)NCC2CCCO2)c2ccccc2C)no1 (centres undefined) | 11.6% (inactive) |
| Cc1cc(C)c2c(-c3ccc(F)cc3)c(C#N)c(=O)n(C)c2n1 | 51.8% (active) |

| Structure (SMILES) | inhibition |
| --- | --- |
| CCOC(=O)C1CCN(Cc2c(C(=O)N3CCOCC3)nc3c(C)cccn23)CC1 | 15.2% (inactive) |
| CCCCC(=O)N1CC2(C)CN(C(=O)CCCC)CC(C)(C1)C2=O | -4.56% (inactive) |
| CCOc1cc(CNCc2ccccn2)ccc1OCC(=O)NC(C)(C)C | -2.81% (inactive) |
| Nn1cnnc1N/N=C/c1cc([N+](=O)[O-])c(Cl)cc1Cl | -3.78% (inactive) |
| Cc1cc(CNCc2c(C(=O)N(C)Cc3ccccc3)nc3ccccn23)nn1C | 35.1% (inactive) |
| CCOc1cc(/C=C/c2nc3ccccc3c(=O)[nH]2)cc(Br)c1OC | 69.3% (active) |
| COc1cc(C2C(C#N)=C(N)Oc3n[nH]c(-c4ccccn4)c32)cc(OC)c1OC (centres undefined) | 1.17% (inactive) |
| Cc1cccc([C@@H]2[C@@H]3C(=O)N(Cc4ccccc4)C(=O)[C@@H]3[C@]3(Cc4ccc(Cl)cc4)C(=O)N(c4cccc(Cl)c4)C(=O)N23)c1 | 8.94% (inactive) |
| COc1ccc(Cl)cc1C(=O)NNC(=O)c1nc2nc(C)cc(C)n2n1 | 8.57% (inactive) |
| C[C@@H](O)c1nc2ccccc2n1N | -21.5% (inactive) |
| O=C(Nc1cccc2cccnc12)c1cccc(Cl)c1 | -3.29% (inactive) |
| CCOC(=O)COn1c(=O)c(-c2ccc(OCC)cc2)[n+]([O-])c2ccccc21 | -23.1% (inactive) |
| Nc1ccc(C(=O)N2CCN(S(=O)(=O)c3ccc(Cl)cc3)CC2)cc1[N+](=O)[O-] | 18.3% (inactive) |
| O=C(COC(=O)c1ccc(Br)o1)NC12CC3CC(CC(C3)C1)C2 | 15.9% (inactive) |
| COc1ccc(C(=O)C2CCCN(Cc3cccn3-c3ccccn3)C2)c(C)c1 (centres undefined) | 46.4% (inactive) |
| Cc1cccc(N2Cc3ccccc3C2=NC(=O)c2ccc(Cl)nc2)c1 | 1.07% (inactive) |
| COc1ccccc1-n1nnnc1S(=O)(=O)Cc1ccc(Cl)cc1 | 99.3% (active) |
| Cc1cccc(-n2ncc(Cl)c(Cl)c2=O)c1 | 100% (active) |
| O=C(/C=C/c1ccc(Cl)c([N+](=O)[O-])c1)c1ccc(O)cc1 | 98.7% (active) |
| O=C1CN(C(=O)c2cc(F)cc(F)c2)c2ccccc2N1 | 21% (inactive) |
| COC(=O)c1ccc(NC(=O)c2ccccc2NS(=O)(=O)c2ccccc2)cc1 | 36.9% (inactive) |
| CCN(CC(=O)NCc1ccc(Cl)cc1)C(=O)c1c(C)noc1C | 3.48% (inactive) |
| Cc1ccc(S(=O)(=O)N2CCCCC2)cc1NC(=O)CCNC(=O)c1ccccc1 | -6.37% (inactive) |

| Structure (SMILES) | inhibition |
| --- | --- |
| C/C(=C(\C#N)C(=O)NCCCN1CCOCC1)N(C)C | 13.1% (inactive) |
| C/C=C/C=C/C(=O)OCC(=O)Nc1ccc(Cl)cc1 | 23.8% (inactive) |
| O=C(Nc1ccc(Cl)cc1)Nc1ccc(C(=O)N2CCOCC2)cc1 | 9.36% (inactive) |
| CCCn1c2ccccc2c2cnn(CC(=O)NCCCN3CCCCC3CC)c(=O)c21 (centres undefined) | 24% (inactive) |
| O=C(NCc1ccncc1)c1cccc(NS(=O)(=O)c2ccc(F)c(F)c2)c1 | -23.7% (inactive) |
| CCN(CC(=O)Nc1ccc(NC(C)=O)cc1)C(=O)C1CC(=O)N(Cc2ccc(C)cc2)C1 (centres undefined) | -26.3% (inactive) |
| COc1ccc(CNC(=O)CN(C(=O)c2csnn2)c2cnc3ccccc3c2)cc1 | 12.6% (inactive) |
| COCCN1C(=O)N(c2ccc(Cl)cc2)C(=O)C1CC(=O)Nc1cc(OC)cc(OC)c1 (centres undefined) | 22.4% (inactive) |
| COC(=O)Cn1cc(/C=C/[N+](=O)[O-])c2ccccc21 | 23.4% (inactive) |
| O=C1CN(C(=O)c2ccccc2F)C(c2ccc(F)cc2)c2cc(F)ccc2N1 (centres undefined) | -22.4% (inactive) |
| COc1ccc(-c2nn(C)c(=O)c3ccccc23)cc1CNC(=O)C1CCCCC1 | 13% (inactive) |
| COCc1cc(C)nc(Nc2cc(C)ccc2C)c1C#N | 17.9% (inactive) |
| O=C(NCc1cccs1)c1ccc2c(c1)ncn2C1CCCC1 | -11.4% (inactive) |
| COc1ccc(CNC(=O)COC(=O)c2c(C)nn(-c3ccccc3)c2C)cc1OC | -1.13% (inactive) |
| COc1cc([N+](=O)[O-])ccc1NC(=O)COC(=O)CCOc1ccc(C)cc1 | 57.2% (active) |
| O=C(CCCCCn1c(=S)[nH]c2cc3c(cc2c1=O)OCO3)N1CCN(c2ccc(F)cc2)CC1 | 53.5% (active) |
| C=CCC[C@@H](Cc1ccc(F)cc1)C(=O)O[C@H](CNC(=O)[C@H](CC=C)CC(=O)N(CCO)Cc1ccccc1)c1ccccc1 | 66.9% (active) |
| CCOC(=O)CNc1nc2ccccc2n2c(C)nnc12 | 1.6% (inactive) |
| O=S(=O)(Nc1cccc(-c2ccc(N3CCOCC3)nn2)c1)c1ccc(Cl)c(Cl)c1 | -21.1% (inactive) |
| Cc1ccc(-c2nnn(CC(=O)N(Cc3ccco3)C(C(=O)NC(C)(C)C)c3ccncc3)n2)o1 (centres undefined) | -5.12% (inactive) |
| CCOC(=O)/C(C#N)=C\c1c(C)cc(C)c(COC(C)=O)c1C | 14.2% (inactive) |
| CC(C)[C@@H](C(=O)O)N(Cc1cccc(CN([C@H](C(=O)O)C(C)C)S(C)(=O)=O)c1)S(C)(=O)=O | 9.86% (inactive) |
| CC(Oc1ccccc1)C(=O)NN1Cc2ccccc2C1=N (centres undefined) | 16.1% (inactive) |

| Structure (SMILES) | inhibition |
| --- | --- |
| COCCn1cnc2c1c(=O)n(Cc1ccc(Br)cc1)c(=O)n2Cc1ccccc1 | 31.5% (inactive) |
| CCN(CCCNC(=O)C1CCN(S(=O)(=O)c2cnc[nH]2)CC1)c1ccccc1 | 37.3% (inactive) |
| CC(C(=O)NC1CCCC1)N1CCN(S(=O)(=O)c2ccccc2Cl)CC1 (centres undefined) | -17.2% (inactive) |
| CCN1/C(=C\c2ccc3ccccc3[n+]2CC)Sc2cc(C)ccc21 | 77.1% (active) |
| CCOc1ccc(CN2CCN(Cc3ccc4cc(F)ccc4n3)CC2CCO)cc1 (centres undefined) | -16.3% (inactive) |
| Cc1ccc(OCC(O)CN2CCN(CC(O)COc3ccc(C)cc3Cl)CC2)c(Cl)c1 (centres undefined) | 73.5% (active) |
| CCC(C)Sc1nc2c(c(=O)[nH]c(=O)n2C)n1CC(O)COc1cccc2ccccc12 (centres undefined) | 16.9% (inactive) |
| CCc1ccccc1NC(=O)c1ccc2snnc2c1 | 25.3% (inactive) |
| Cc1nc(SCC(=O)Nc2cc(C)on2)c2c(C)c(C)sc2n1 | 79.8% (active) |
| Cc1cc(Nc2cccc(C)c2C)n2ncnc2n1 | -28.4% (inactive) |
| COc1cc2c(cc1OC)CN(C(=O)c1cc(S(=O)(=O)N3CCCCC3)ccc1Cl)CC2 | 20.3% (inactive) |
| COc1cc(SC)ccc1C(=O)Nc1nc(C)cs1 | 70.4% (active) |
| CC(=O)N1CCN(C(=O)Nc2cccc(C(F)(F)F)c2)CC1 | -7.17% (inactive) |
| Cc1ccccc1NC(=O)Nc1ccccc1N1CCCCC1 | 2.88% (inactive) |
| O=C(NNC(=O)c1cc(-c2ccccc2Cl)nc2ccccc12)c1csc(N2CCOCC2)n1 | -34.1% (inactive) |
| CCOC(=O)CSc1nncc2ccc(OC)c(OC)c12 | 0.893% (inactive) |
| COc1ccccc1N1CCN(C(=O)c2cc(=O)c3cc(C)cc(C)c3o2)CC1 | 63.5% (active) |
| COc1ccc(N=C2SC(C(=O)Nc3ccc(F)cc3)CC(=O)N2C)cc1 (centres undefined) | 15% (inactive) |
| COc1ccc(C2CC(c3cccs3)=NN2c2nc(C)c(C(C)=O)s2)cc1OC (centres undefined) | 67.5% (active) |
| COc1cccc(CNC(=O)c2nnn(CC(=O)Nc3cc(C)ccc3C)c2N)c1 | 5.26% (inactive) |
